“And” between values parts separate entries of the source, which are not always exact repeats. Identical values can stand only once. Hit rate of the full screen: of about 5,500 compounds, about 2,000 (36%) were called active. About 18% were inconclusive and are not listed. The list shows a part of the results. Unmarked numbers belong to inactive results. Rule as the data show it: active = normalized growth mostly below about 0.91 (no sharp cut-off); inconclusive = no clear call, values can overlap the other calls; inactive = mostly above about 0.92.
Assay: chemical genetic growth profiling, strain panel (AID 1159580);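 also: tested at 20 µM; growth read once vehicle control cultures reached saturation at 30 °C; 1 = growth at the plate median or of vehicle wells; lower values mean less growth of the strain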
Conditions: S. cerevisiae deletion strains, growth OD

O=C1C(Cl)=C(Cl)C(=O)C(Cl)=C1Cl
normalized growth (locus YAL013W, strain DEP1, hits give low values): 0.483 (active)
normalized growth (locus YAL021C, strain ccr4, hits give low values): 0.883 (active)
normalized growth (locus YAL026C, strain drs2, hits give low values): 0.831 (active)
normalized growth (locus YAL030W, strain snc1, hits give low values): 0.986
normalized growth (locus YBL061C, strain skt5, hits give low values): 0.994
normalized growth (locus YBR009C, strain hhf1, hits give low values): 0.843 (active)
normalized growth (locus YBR021W, strain FUR4, hits give low values): 0.293 (active)
normalized growth (locus YBR023C, strain chs3, hits give low values): 0.927
normalized growth (locus YBR171W, strain sec66, hits give low values): 0.967
normalized growth (locus YBR229C, strain ROT2, hits give low values): 0.979
normalized growth (locus YBR231C, strain swc5, hits give low values): 0.96
normalized growth (locus YBR279W, strain paf1, hits give low values): 0.929 (active)
normalized growth (locus YCL011C, strain gbp2, hits give low values): 0.865 (active)
normalized growth (locus YCL016C, strain dcc1, hits give low values): 0.919
normalized growth (locus YCL029C, strain bik1, hits give low values): 0.929
normalized growth (locus YCL069W, strain vba3, hits give low values): 0.985
normalized growth (locus YCR088W, strain abp1, hits give low values): 0.949
normalized growth (locus YDL005C, strain med2, hits give low values): 1
normalized growth (locus YDL035C, strain GPR1, hits give low values): 0.525 (active)
normalized growth (locus YDL040C, strain nat1, hits give low values): 0.976
normalized growth (locus YDL074C, strain BRE1, hits give low values): 0.531 (active)
normalized growth (locus YDL101C, strain DUN1, hits give low values): 0.941
normalized growth (locus YDL134C, strain PPH21, hits give low values): 0.499 (active)
normalized growth (locus YDL185W, strain tfp1, hits give low values): 0.118 (active)
normalized growth (locus YDL192W, strain arf1, hits give low values): 0.239 (active)
normalized growth (locus YDR001C, strain nth1, hits give low values): 0.991
normalized growth (locus YDR069C, strain doa4, hits give low values): 0.92
normalized growth (locus YDR101C, strain arx1, hits give low values): 0.881 (active)
normalized growth (locus YDR137W, strain rgp1, hits give low values): 0.978
normalized growth (locus YDR150W, strain NUM1, hits give low values): 0.79 (active)
normalized growth (locus YDR159W, strain sac3, hits give low values): 1.03
normalized growth (locus YDR162C, strain NBP2, hits give low values): 0.384 (active)
normalized growth (locus YDR195W, strain ref2): 0.894
normalized growth (locus YDR297W, strain sur2, hits give low values): 0.997
normalized growth (locus YDR318W, strain mcm21, hits give low values): 0.181 (active)
normalized growth (locus YDR334W, strain swr1, hits give low values): 0.98
normalized growth (locus YDR335W, strain msn5, hits give low values): 0.963
normalized growth (locus YDR388W, hits give low values): 0.164 (active)
normalized growth (locus YDR392W, strain spt3, hits give low values): 0.686 (active)
normalized growth (locus YDR502C, strain sam2, hits give low values): 0.61 (active)
normalized growth (locus YEL003W, strain gim4, hits give low values): 0.881 (active)
normalized growth (locus YEL037C, strain rad23, hits give low values): 0.99
normalized growth (locus YEL061C, strain CIN8 (second series), hits give low values): 0.954
normalized growth (locus YEL061C, strain CIN8, hits give low values): 0.711 (active)
normalized growth (locus YER015W, strain faa2, hits give low values): 0.878 (active)
normalized growth (locus YER016W, strain bim1, hits give low values): 0.979
normalized growth (locus YER110C, hits give low values): 0.704 (active)
normalized growth (locus YER111C, strain swi4, hits give low values): 0.993
normalized growth (locus YER155C, strain BEM2 (second series), hits give low values): 0.763 (active)
normalized growth (locus YER155C, strain BEM2, hits give low values): 0.509 (active)
normalized growth (locus YER167W, strain BCK2, hits give low values): 0.198 (active)
normalized growth (locus YFR010W, strain ubp6, hits give low values): 0.891 (active)
normalized growth (locus YGL078C, strain dbp3, hits give low values): 0.077 (active)
normalized growth (locus YGL086W, strain mad1, hits give low values): 0.252 (active)
normalized growth (locus YGL167C, strain pmr1, hits give low values): 0.982
normalized growth (locus YGL173C, strain kem1, hits give low values): 0.958
normalized growth (locus YGL227W, strain vid30, hits give low values): 0.997
normalized growth (locus YGL240W, strain doc1, hits give low values): 0.99
normalized growth (locus YGL248W, strain PDE1, hits give low values): 0.502 (active)
normalized growth (locus YGL253W, strain hxk2, hits give low values): 0.993
normalized growth (locus YGR078C, strain PAC10, hits give low values): 0.226 (active)
normalized growth (locus YGR135W, strain pre9, hits give low values): 0.335 (active)
normalized growth (locus YGR229C, strain SMI1, hits give low values): 0.0849 (active)
normalized growth (locus YGR252W, strain gcn5, hits give low values): 0.195 (active)
normalized growth (locus YHR013C, strain ard1, hits give low values): 0.829 (active)
normalized growth (locus YHR027C, strain rpn1, hits give low values): 0.904 (active)
normalized growth (locus YHR030C, strain SLT2, hits give low values): 0.281 (active) and 0.105 (active)
normalized growth (locus YHR079C, strain IRE1 (second series), hits give low values): 0.91 (active)
normalized growth (locus YHR079C, strain IRE1, hits give low values): 0.129 (active)
normalized growth (locus YHR094C, strain hxt1, hits give low values): 0.614 (active)
normalized growth (locus YHR129C, strain ARP1, hits give low values): 0.655 (active)
normalized growth (locus YHR142W, strain chs7, hits give low values): 0.928
normalized growth (locus YHR200W, strain rpn10, hits give low values): 0.27 (active)
normalized growth (locus YIL066C, strain RNR3, hits give low values): 0.634 (active)
normalized growth (locus YIL073C, strain SPO22, hits give low values): 0.5 (active)
normalized growth (locus YIL125W, strain kgd1, hits give low values): 0.0634 (active)
normalized growth (locus YIR030C, strain dcg1, hits give low values): 0.85 (active)
normalized growth (locus YJL092W, strain hpr5, hits give low values): 0.94
normalized growth (locus YJL095W, strain BCK1 (second series), hits give low values): 0.978
normalized growth (locus YJL095W, strain BCK1, hits give low values): 0.724 (active) and 0.122 (active)
normalized growth (locus YJL115W, strain asf1, hits give low values): 0.979
normalized growth (locus YJL129C, strain trk1, hits give low values): 1
normalized growth (locus YJL134W, strain LCB3, hits give low values): 0.937
normalized growth (locus YJL154C, strain vps35, hits give low values): 0.984
normalized growth (locus YJL164C, strain tpk1, hits give low values): 0.892 (active)
normalized growth (locus YJL166W, strain qcr8, hits give low values): 0.871 (active)
normalized growth (locus YJL168C, strain set2, hits give low values): 0.8 (active)
normalized growth (locus YJL187C, strain SWE1 (second series), hits give low values): 0.982
normalized growth (locus YJR043C, strain POL32, hits give low values): 0.671 (active)
normalized growth (locus YJR066W, strain TOR1, hits give low values): 0.0486 (active)
normalized growth (locus YJR075W, strain HOC1, hits give low values): 0.566 (active)

From PubChem BioAssay AID1159580 (chemical genetic matrix, 2015)
